High-throughput results from PubChem.
The entries come from a sample that favours hits as a whole.
JNK3 blocker: blocks human JNK3 kinase activity; P53779; purified JNK3 kinase activity, HTS; inhibition, % at 8 µM; actives 0.61% (n = 60,000); AID 746; in the data active means inhibition above about 17%;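 further: 0% = DMSO and 100% = reference inhibitor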
hDAT+cocaine: human DAT dopamine uptake with cocaine, either direction | Q01959 | LLC-PK1 hDAT cells, [14C]-dopamine uptake with cocaine IC80; actives deviate in either direction | B-score at 10 µM | actives 1.3% (n = 110,000) | AID 449768;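 active means Z score or B-score, a plate-position-corrected score, falls beyond the plate's 99.7% confidence bounds, in either direction; inactive means both scores lie inside the 99.7% bounds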;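 further: scored against the spread of the other compound wells on the same plate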
Target sequence (Q01959 whole entry, looked up): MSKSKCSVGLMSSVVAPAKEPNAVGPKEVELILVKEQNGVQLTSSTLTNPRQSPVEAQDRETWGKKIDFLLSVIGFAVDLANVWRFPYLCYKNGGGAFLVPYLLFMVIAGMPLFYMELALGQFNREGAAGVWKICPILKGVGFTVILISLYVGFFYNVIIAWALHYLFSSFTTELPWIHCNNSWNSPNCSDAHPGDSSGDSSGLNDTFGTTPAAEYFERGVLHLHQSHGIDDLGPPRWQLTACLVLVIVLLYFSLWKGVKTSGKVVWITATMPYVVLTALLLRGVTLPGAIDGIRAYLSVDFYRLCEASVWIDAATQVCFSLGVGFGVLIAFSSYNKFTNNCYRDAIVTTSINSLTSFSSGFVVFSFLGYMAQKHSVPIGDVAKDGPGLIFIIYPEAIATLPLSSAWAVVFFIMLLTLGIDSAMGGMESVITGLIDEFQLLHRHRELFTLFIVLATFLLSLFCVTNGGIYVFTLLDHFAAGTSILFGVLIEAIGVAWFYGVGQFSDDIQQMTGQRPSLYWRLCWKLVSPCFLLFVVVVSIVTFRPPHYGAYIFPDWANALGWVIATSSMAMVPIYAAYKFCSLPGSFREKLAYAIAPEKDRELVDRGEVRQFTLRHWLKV
PKA inh: blocks human protein kinase A activity; P17612; PKA Kemptide phosphorylation, Kinase-Glo ATP luminescence; inhibition, % at 6 µM; actives 0.1% (n = 65,000); AID 524;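 active means inhibition above the screen-wide mean inhibition plus 3 SD, cut at about 21% in these data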
ROCK2 inh: ROCK2 (human) kinase inhibition; O75116; purified ROCK2, Kinase-Glo ATP depletion luminescence; inhibition, % at 6 µM; actives 0.35% (n = 60,000); AID 604;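 active means inhibition above the screen-wide mean inhibition plus 3 SD, cut at about 18% in these data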;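 further: plate controls were DMSO wells for no effect and Y-27632 control wells after no-enzyme background subtraction for full effect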
D1 allo mod: D1 dopamine receptor (human) allosteric modulation | P21728 | HEK293 D1, CRE-luciferase, dopamine EC30 potentiation; actives deviate in either direction | B-score at 10 µM | actives 5.9% (n = 58,000) | AID 641;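 active means luminescence count or its row- and column-corrected plate score outside the 99.7% band of the plate's sample wells, on either side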
Active calls of the source: *; nt = not tested or not shown.

SMILES | JNK3 blocker | hDAT+cocaine | PKA inh | ROCK2 inh | D1 allo mod
CC1Cc2ccccc2N1C(=O)CSCC(=O)O (configuration not stated) | -4.3 | 0.643* | 12.6 | 6.6 | -0.278
Cc1ccc2cc3cc(C(=O)N(C)C4CCCCC4)oc3nc2c1 | -2.3 | nt | 0.5 | -5.9 | -3.52*
N#Cc1cc2c(nc1SCc1ccccc1)CCC2 | nt | -0.817 | nt | nt | nt
O=C(CCCCCn1c(SCC(=O)c2ccccc2)nc2ccccc2c1=O)NCc1ccco1 | 27.5* | 0.751 | 14.3 | 11.4 | -0.474
CCCCn1c(CN2CCN(c3ccc(F)cc3)CC2)nc2c1c(=O)n(C)c(=O)n2C | 2.4 | 0.237 | 10.2 | 1.3 | -2.57*
COc1ccccc1NC(=O)N(Cc1ccco1)Cc1cc2ccc(C)c(C)c2[nH]c1=O | -0.1 | 2.58* | -15.3 | -6.2 | 1.01
CCN1CCN(c2cc(C)c3cc(NC(=O)c4ccc(OC)c(OC)c4)ccc3n2)CC1 | nt | 2.56* | nt | nt | nt
Nc1ccc2c(c1)C(=O)C(=O)c1ccccc1-2 | nt | -3.21* | nt | nt | nt
COC(=O)/C(=C(/F)Sc1cc(C)c(O)c(C)c1)C(F)(F)F | nt | -0.0749 | nt | nt | nt
COc1ccc(-n2c(SCc3ccc(C#N)cc3)nnc2-c2ccccn2)cc1 | -2.3 | 1.03 | 3.4 | 0.7 | 0.0585
O=C(NCc1ccco1)c1cc(-c2ccccc2)nn1CC1CC(c2cccnc2)=NO1 (configuration not stated) | nt | 2.15* | nt | nt | nt
COc1cc(C2C3C(=O)N(c4ccc(F)cc4)C(=O)C3ON2c2ccccc2)ccc1O (configuration not stated) | -10.1 | -6.94* | -1.6 | -0.1 | -0.584
CCOc1cccc2cc(-c3csc(NC(=O)CCC(=O)N4CCN(C)CC4)n3)c(=O)oc12 | 2.2 | nt | 1.8 | 4.0 | 2.11
COc1ccc2cc3c(N)c(C(=O)NCc4ccco4)sc3nc2c1 | -22.7 | -0.305 | -5.8 | 19.5* | -0.123
COc1ccc(-c2csc(NC(=O)CC(C)C)n2)cc1 | nt | -1.71 | nt | nt | nt
O=S(=O)(Cc1ccccc1)NCc1ccccn1 | -8.6 | -0.506 | 1.3 | 1.2 | -0.506
O=C(CSc1n[nH]c(-c2ccncc2)n1)NCCc1ccccc1 | 4.7 | -0.388 | 19.6 | 6.6 | 0.695
Cc1c(NC(=O)C(C)Sc2nc3ccccc3c(=O)n2CCO)c(=O)n(-c2ccccc2)n1C (configuration not stated) | 7.1 | -0.379 | 0.5 | 4.5 | 0.258
Cc1onc(-c2c(Cl)cccc2Cl)c1C(=O)N1CCc2ccccc21 | -10.2 | -1.97 | 3.4 | 5.1 | -4.8*
c1cnc2c(C3NCCc4c3[nH]c3ccccc43)cccc2c1 (configuration not stated) | nt | 1.8 | nt | nt | nt
COC(=O)c1n[nH]c2ccccc12 | 12.0 | 0.839 | -2.7 | 0.1 | nt
CC(C)Cn1c(N)c(C(=O)COC(=O)c2cc(-c3ccccc3)nc3ccccc23)c(=O)n(C)c1=O | nt | 2.47* | nt | nt | nt
CC(=O)OC1COC(OC2C(O)C(C)OC(OC3C(OC4CCC5(C)C(CCC6(C)C5CC=C5C7CC(C)(C)CCC7(C(=O)O)CCC56C)C4(C)CO)OCC(O)C3O)C2O)C(O)C1OC(C)=O (configuration not stated) | nt | -10.1* | nt | nt | nt
COc1ccccc1/C=N/n1c(N)c(S(=O)(=O)c2cccs2)c2nc3ccccc3nc21 | nt | 3.5* | nt | nt | nt
Cc1ccc2c(c1)c1c3n2CCN(C(=O)Cn2c(-c4ccccc4)noc2=O)C3CCC1 (configuration not stated) | 0.9 | 0.0317 | -5.6 | 21.2* | 1.87
SMILES | JNK3 blocker | hDAT+cocaine | PKA inh | ROCK2 inh | D1 allo mod
NC1=NC2(CCCCC2)N=C(Nc2ccc(F)cc2F)N1 | nt | -0.167 | nt | nt | nt
COc1ccc(-c2nnc(SCC(=O)N3CCc4ccccc4C3)o2)cc1 | 3.4 | 3.16* | 2.2 | 9.3 | 2.25
N#CC1=C(N)Oc2n[nH]c(-c3ccc(F)cc3)c2C1c1cccnc1 (configuration not stated) | nt | 0.493 | 2.0 | nt | 4.82*
CCO[C@H]1OC(C(=O)Nc2ccccc2)=C[C@@H](c2cn(C(C)=O)c3ccccc23)[C@@H]1CCCO | nt | -0.0612 | nt | nt | nt
N#Cc1cc2c(nc1SCc1ccncc1)CCC2 | 2.5 | 0.154 | -0.4 | 57.5* | 1.98
CS(=O)(=O)N(Cc1ccccc1)c1ccc(C(=O)N2CCc3ccccc3C2)cc1 | nt | -1.93 | nt | nt | nt
COc1ccccc1N1CCN(C(=O)CCNS(=O)(=O)c2ccc(Br)s2)CC1 | -0.7 | -3.93* | 11.5 | 5.2 | -0.516
O=C1c2cnc3nc(SCc4ccc(Cl)cc4)nn3c2CC2c3ccccc3CCN12 (configuration not stated) | nt | -0.135 | nt | nt | nt
CCN(CC)CC1CCCCN1CC(=O)N1c2ccccc2C(=O)Nc2cccnc21 (configuration not stated) | nt | -0.0406 | nt | nt | nt
CC(C)Oc1ccc(N2CC(C(=O)Nc3ccc(N4CCOCC4)cc3)CC2=O)cc1 (configuration not stated) | nt | -1.16 | nt | nt | nt
COc1ccc([C@H]2/C=C\CN(S(=O)(=O)c3ccc4ccccc4c3)[C@@H](C)C(=O)N2Cc2ccc(F)cc2)cc1 | nt | 0.624 | nt | nt | nt
